According to PubChem BioAssay AID1671202 (University of Kansas High Throughput Screening Laboratory, 2021):
The whole screen tested about 190,000 compounds, of which about 6,900 (3.6%) were called active. The sample as a whole holds a higher share of actives than the screen did. Values without a mark were called inactive. Cut-off read from the data, not from the text of the source: active = inhibition above about 50%; inactive = the rest.

Target: Huntingtin (Homo sapiens) (UniProt P42858)
Assay: mutant huntingtin-calmodulin interaction inhibitors – biochemical, AlphaScreen, primary screen (AID 1671202);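 note: 0% = both proteins with DMSO and 100% = one protein alone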
Conditions: AlphaScreen His-mHTT/GST-CaM binding, luminescence; at 15 µM, hits give high values

Huntingtin (Homo sapiens), sequence (P42858 whole entry, looked up, stated change not applied): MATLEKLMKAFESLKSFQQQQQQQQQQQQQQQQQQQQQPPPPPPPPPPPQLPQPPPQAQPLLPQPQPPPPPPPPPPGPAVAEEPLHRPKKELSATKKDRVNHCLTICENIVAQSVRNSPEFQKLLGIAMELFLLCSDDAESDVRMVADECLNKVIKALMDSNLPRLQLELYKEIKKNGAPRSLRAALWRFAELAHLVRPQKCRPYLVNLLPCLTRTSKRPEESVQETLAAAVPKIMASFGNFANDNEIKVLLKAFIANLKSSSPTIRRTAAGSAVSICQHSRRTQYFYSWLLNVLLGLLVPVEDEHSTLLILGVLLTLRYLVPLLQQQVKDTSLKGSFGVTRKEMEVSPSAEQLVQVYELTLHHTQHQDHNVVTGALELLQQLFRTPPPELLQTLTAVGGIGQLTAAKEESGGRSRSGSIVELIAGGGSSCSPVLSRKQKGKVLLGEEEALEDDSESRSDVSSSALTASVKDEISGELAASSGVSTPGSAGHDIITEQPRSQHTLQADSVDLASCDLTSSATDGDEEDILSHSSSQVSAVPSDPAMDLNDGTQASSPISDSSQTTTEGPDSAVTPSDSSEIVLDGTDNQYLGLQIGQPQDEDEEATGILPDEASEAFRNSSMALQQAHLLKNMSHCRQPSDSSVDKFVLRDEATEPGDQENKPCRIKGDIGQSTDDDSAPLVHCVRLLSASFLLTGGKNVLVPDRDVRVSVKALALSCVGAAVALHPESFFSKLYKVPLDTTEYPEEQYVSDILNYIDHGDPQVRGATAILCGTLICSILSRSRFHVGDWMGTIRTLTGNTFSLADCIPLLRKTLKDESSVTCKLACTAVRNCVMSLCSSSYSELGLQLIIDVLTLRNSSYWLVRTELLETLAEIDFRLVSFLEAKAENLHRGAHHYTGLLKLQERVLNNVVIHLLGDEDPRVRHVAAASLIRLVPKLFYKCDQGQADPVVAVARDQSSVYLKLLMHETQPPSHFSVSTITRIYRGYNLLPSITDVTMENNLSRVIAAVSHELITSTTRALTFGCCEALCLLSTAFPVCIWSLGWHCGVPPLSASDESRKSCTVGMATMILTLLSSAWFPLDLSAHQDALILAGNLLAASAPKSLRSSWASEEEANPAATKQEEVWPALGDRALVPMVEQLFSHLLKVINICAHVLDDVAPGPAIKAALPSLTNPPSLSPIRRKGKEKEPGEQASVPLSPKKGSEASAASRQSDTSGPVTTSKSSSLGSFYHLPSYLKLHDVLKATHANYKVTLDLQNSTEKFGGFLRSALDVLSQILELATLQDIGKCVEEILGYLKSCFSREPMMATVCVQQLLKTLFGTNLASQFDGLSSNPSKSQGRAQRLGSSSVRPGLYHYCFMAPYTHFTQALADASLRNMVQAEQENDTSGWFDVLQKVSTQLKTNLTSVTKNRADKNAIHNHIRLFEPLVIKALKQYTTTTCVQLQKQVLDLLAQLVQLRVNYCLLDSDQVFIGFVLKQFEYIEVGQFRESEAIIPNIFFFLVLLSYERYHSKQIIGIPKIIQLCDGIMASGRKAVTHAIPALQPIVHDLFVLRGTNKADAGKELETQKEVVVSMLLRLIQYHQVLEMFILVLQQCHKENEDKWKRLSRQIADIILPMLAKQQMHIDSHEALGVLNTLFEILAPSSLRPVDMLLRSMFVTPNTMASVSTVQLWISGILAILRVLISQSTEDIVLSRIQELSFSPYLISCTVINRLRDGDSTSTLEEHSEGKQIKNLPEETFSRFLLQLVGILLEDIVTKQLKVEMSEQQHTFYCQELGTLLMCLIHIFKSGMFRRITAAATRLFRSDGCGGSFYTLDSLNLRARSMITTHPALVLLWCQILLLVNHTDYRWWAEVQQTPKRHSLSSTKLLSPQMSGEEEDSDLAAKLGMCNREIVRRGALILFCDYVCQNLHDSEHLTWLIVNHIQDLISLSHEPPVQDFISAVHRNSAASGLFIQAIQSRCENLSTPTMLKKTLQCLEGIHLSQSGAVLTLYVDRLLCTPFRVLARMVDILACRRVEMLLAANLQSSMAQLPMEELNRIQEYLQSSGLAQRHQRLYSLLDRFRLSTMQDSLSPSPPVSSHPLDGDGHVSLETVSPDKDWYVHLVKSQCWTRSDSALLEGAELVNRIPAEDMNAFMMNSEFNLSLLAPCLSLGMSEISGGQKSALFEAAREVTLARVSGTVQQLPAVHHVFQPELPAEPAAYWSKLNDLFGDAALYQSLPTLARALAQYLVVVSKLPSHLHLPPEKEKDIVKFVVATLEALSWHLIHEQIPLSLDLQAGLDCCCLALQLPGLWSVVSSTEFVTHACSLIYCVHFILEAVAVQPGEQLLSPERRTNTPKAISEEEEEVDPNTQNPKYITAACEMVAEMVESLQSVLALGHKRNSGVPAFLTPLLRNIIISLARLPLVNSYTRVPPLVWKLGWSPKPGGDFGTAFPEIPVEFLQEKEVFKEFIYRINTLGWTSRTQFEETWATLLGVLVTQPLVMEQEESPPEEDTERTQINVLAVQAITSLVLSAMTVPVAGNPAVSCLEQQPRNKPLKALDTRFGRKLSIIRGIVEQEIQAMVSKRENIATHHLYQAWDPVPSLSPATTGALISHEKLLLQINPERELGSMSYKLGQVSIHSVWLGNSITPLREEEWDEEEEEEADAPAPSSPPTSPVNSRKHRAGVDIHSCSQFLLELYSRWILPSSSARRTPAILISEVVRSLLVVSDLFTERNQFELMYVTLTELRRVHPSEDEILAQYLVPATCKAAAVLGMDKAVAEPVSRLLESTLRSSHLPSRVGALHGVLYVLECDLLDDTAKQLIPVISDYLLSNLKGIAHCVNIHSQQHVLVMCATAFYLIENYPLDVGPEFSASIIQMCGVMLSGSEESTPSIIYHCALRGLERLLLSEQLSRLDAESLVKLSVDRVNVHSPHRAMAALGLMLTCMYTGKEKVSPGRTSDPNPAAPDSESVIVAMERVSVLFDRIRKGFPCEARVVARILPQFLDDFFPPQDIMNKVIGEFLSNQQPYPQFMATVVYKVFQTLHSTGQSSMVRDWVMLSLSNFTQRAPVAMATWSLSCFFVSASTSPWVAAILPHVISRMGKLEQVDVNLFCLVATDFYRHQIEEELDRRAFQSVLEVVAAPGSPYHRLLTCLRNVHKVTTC

SMILES | inhibition
Cc1ccnc(NC(=O)c2c(O)c3cccc4c3n(c2=O)CCC4)c1 | 4%
CC(C)(C)CC(=O)N1CC(C(=O)NC2CC2)C(c2ccc(F)cc2)C1 (centres undefined) | -0.9%
CSc1ccc(C2C=C(c3cccs3)Nc3nnnn32)cc1 (centres undefined) | 2%
CCc1ccc(CN2CCC(C(=O)N3CCN(Cc4ccccc4)CC3)CC2)cc1 | 36.4%
COc1ccc2oc(=O)c(-c3nnc(Nc4ccc(C)cc4)s3)cc2c1 | 3%
O=c1oc2ccc(Br)cc2cc1-c1ccc2c(c1)OCO2 | -1%
COc1ccc(NCc2ccc(OC)c(C)c2)cc1 | 52% (active)
COc1cccc(OC)c1OCCOc1cccc(Cl)c1Cl | -101%
CCCCC(=O)Nc1n[nH]c(C)c1-c1ccc(Cl)cc1 | 2.8%
O=C(Nc1cccs1)N1CCN(c2ccc(-c3ccco3)nn2)CC1 | 52% (active)
COc1ccccc1/C=C/CN1CCN(C)CC1 | -4.8%
COCCN1C(=O)c2ccccc2C(C(=O)NCC2CCCO2)C1c1ccc(F)cc1 (centres undefined) | 0%
COc1ccc(C2C3C(=O)N(c4ccc([N+](=O)[O-])cc4)C(=O)C3N3CCCN23)cc1 (centres undefined) | -1%
CCCN1CCn2cc(C(=O)NCc3cccc(OC)c3)nc2C1 | 4.35%
CC12C=CC(O1)C1C(=O)N(c3ccc(Cl)c(C(=O)O)c3)C(=O)C12 (centres undefined) | -2%
O=C(Cc1ccccc1F)N1CCOc2ccccc2C1 | 0.06%
O=C1C(c2ccc(F)cc2)N(C2CCCC2)C(=O)CN1C1CCCCCC1 (centres undefined) | -6%
COc1ccc(NC(=O)N2CCCC2c2nc(-c3ccccc3C)no2)cc1 (centres undefined) | 7.96%
CCCc1ccc(OCC(=O)c2ccc(O)c(C)c2O)cc1 | 80.4% (active)
Cc1cccc(-n2nc3c(c2NC(=O)C2CC2)CSC3)c1C | 8%
CN(C)c1ccc(CN2CCc3nc(N4CCN(c5ccccc5F)CC4)ncc3C2)cc1 | 39.9%
COc1cccc(/C=C(\C#N)c2nc3ccc(C)cc3[nH]2)c1OC | 6.1%
CC1=C(C(=O)Nc2cccnc2)C(c2ccccn2)n2nc(SCc3ccccc3)nc2N1 (centres undefined) | 5%
Cc1cc(C(=O)NCc2ccc(C)o2)c2cccc(-c3cccs3)c2n1 | -56.5%

SMILES | inhibition
COCCN=C1Nc2ccccc2NC12CCCN(S(=O)(=O)c1cccc(OC)c1)C2 (centres undefined) | 11.2%
CCC(=O)NCc1csc(C2CCN(C(=O)c3cccs3)CC2)n1 | 5.45%
Cc1ccc(N2CCN(C3CCCCCC3)CC2)cc1 | 7.2%
CC1CC(=O)Nc2c1c(NC(=O)c1ccc3c(c1)OCO3)nn2C (centres undefined) | -9.4%
CCCC(O)=C1C(=O)CC(C)(C)CC1=Nc1cccc([N+](=O)[O-])c1 | -1.5%
Oc1ccc(Cl)cc1C1CC(c2ccccc2)=NC2(CCNCC2)N1 (centres undefined) | 7.96%
Cc1ccc(NC(=O)N2CCCC(CC(=O)N3CCN(c4ccccc4F)CC3)C2)cc1 (centres undefined) | 8.68%
CCSc1nc2ccccc2c(=O)n1C | -11.7%
O=C(NC1CC1)C1CCN(c2nc3ccc(-c4ccccc4)nc3s2)CC1 | 0.8%
COCCCNC(=O)C1(C)CCC(=O)N1Cc1ccc(C)cc1 (centres undefined) | 3.12%
COc1cc(CN2CCN(CCO)CC2)c([N+](=O)[O-])cc1OC | 1.8%
O=C(Cc1ccccc1)Nc1ccc(F)c(Cl)c1 | -11.1%
COC(=O)C1CN(CCc2ccccc2)CCS(=O)(=O)N1Cc1ccc(F)cc1 (centres undefined) | 50.6% (active)
O=C(Nc1ccc(Cl)cc1)c1cc2n(n1)C(C(F)(F)F)CC(c1cccs1)N2 (centres undefined) | -2%
Cc1ccc(C)c(CNC(=O)c2cc3n(n2)CCCN(Cc2ccc(F)cc2)C3=O)c1 | 50.5% (active)
COc1ccccc1C(=O)N1CCCC2(C1)Nc1cccnc1NC2=NCc1ccccc1 (centres undefined) | 1.03%
O=C(NCc1ccco1)c1cc2nc(-c3ccc(Cl)cc3)cc(C(F)(F)F)n2n1 | -2%
Cc1cccc(NC(=O)c2cc3c(CO)cnc(C)c3oc2=Nc2ccc(Cl)cc2)c1 | -1%
O=C1NC(=O)/C(=C/c2ccc(-c3ccc([N+](=O)[O-])cc3)o2)S1 | 3%
O=S1(=O)c2ccc(Br)cc2OC[C@@H](Cc2ccccc2)N1Cc1cn(Cc2ccco2)nn1 | 5.1%
CCOc1ccccc1NC(=O)N1CC2CN(S(=O)(=O)c3ccc(C)cc3)CC(C1)O2 | -6.22%
COc1ccc(C2CC(c3ccccc3)=NN2C(=O)c2ccc(Br)o2)cc1 (centres undefined) | -1%
O=C(Nc1cc(Cl)ccc1O)c1nn2c(c1Cl)NC(c1cccs1)CC2C(F)(F)F (centres undefined) | 90% (active)
CC(=O)c1ccc(OCC(O)CN2CCN(c3ccccc3)CC2)cc1 (centres undefined) | 9.71%

SMILES | inhibition
CS(=O)(=O)c1ccc2nc(NC(=O)/C=C/c3ccccc3)sc2c1 | 76% (active)
COCCNC(=O)NCCn1ccnc1C | -11.5%
Cc1ccc(S(=O)(=O)Nc2ccccc2C(=O)NN)cc1 | 5.3%
Cc1ccccc1OCC(=O)Nc1nnc(C2CC(=O)N(c3ccccc3)C2)o1 (centres undefined) | -0.23%
O=C(CC(c1ccccc1)c1ccccc1)N1CCN(c2ccccc2F)CC1 | -3.5%
Cc1cc(OCC(=O)Nc2c(C)cccc2C)ccc1Cl | -6.2%
c1csc(CN2CCN(c3cnn4cnnc4c3)CC2)c1 | 0.4%
O=C1CSC(c2cccc([N+](=O)[O-])c2)N1c1cc(Cl)ccc1O (centres undefined) | 8%
Cc1ccc(Sc2nccnc2N2CCC(C(=O)N3CCN(C)CC3)CC2)cc1 | 10.6%
COc1cccc(C(=O)N2CCC(Oc3nc4c(C)ccc(C)c4s3)CC2)c1OC | 64.4% (active)
COc1cc(OC)c(OC)cc1CN1CCN(c2ccccc2F)CC1 | 6.5%
O=C(c1ccncc1)N1N=C(c2ccc(Cl)cc2)CC1(O)C(F)(F)F (centres undefined) | 58% (active)
O=C1c2cccc(N3CCCCC3)c2C(=O)c2cccc(Cl)c21 | 98% (active)
COc1ccc(Cl)cc1C(=O)N1CCn2c(C)nnc2C1 | -9.2%
O=C1CC[C@@H]2CC3(C[C@@H]4CCN1[C@H]24)Nc1cc([N+](=O)[O-])ccc1NC3=NC1CCCCC1 (some centres undefined) | 57.5% (active)
C=CCOc1ccc(/C=C2\SC(=O)N(c3ccccc3)C2=O)cc1OC | 3%
Cc1cc2c(cc1C)NC1(C[C@H]3CCC(=O)N4CC[C@@H](C1)[C@@H]34)C(=NC(C)(C)CC(C)(C)C)N2 (some centres undefined) | 96.4% (active)
CCOc1ccc2nc(C(=O)Nc3ccc(Br)cc3)sc2c1 | -2%
Clc1ncnc2sc3c(c12)CCCCC3 | -7.58%
O=C(COc1ccc([N+](=O)[O-])cc1)c1ccc(O)cc1O | 2.4%
COc1ccc(CN2CCc3nc(N4CCN(c5ncccn5)CC4)ncc3C2)cc1OC | 55.5% (active)
COc1cc(CNc2cc(C)cc(C)c2)c([N+](=O)[O-])cc1OC | 75% (active)
COc1ccc(CN2CCc3nc(N4CCCC4)ncc3C2)cc1OC | 42.3%
N#C/C(=C\c1ccc(F)cc1)c1nc(-c2cc3ccccc3oc2=O)cs1 | -8%

SMILES | inhibition
COc1ccc2c(c1)c(=O)oc1c(C)c(OCc3ccc(C(=O)O)o3)ccc12 | 4%
CN1CCN(c2nc3c(c(=O)[nH]c(=O)n3C)n2CC(=O)c2ccc(Cl)cc2)CC1 | -4%
Cc1ccc(NC(=O)CSC2=NC(C)(C)N=C2c2ccccc2)c(C)c1 | -6.5%
COc1cccc(CC(=O)N2CCCC2c2cccc(F)c2)c1 (centres undefined) | 15%
CC(=O)Nc1ccc(N2CCCCC2)nc1 | 2.4%
CC(C)Cn1c(C2CCN(C(=O)c3n[nH]c4c3CCCC4)C2)nc2ccncc21 (centres undefined) | 5.16%
COc1ccccc1NC(=O)CC(C)c1ccccc1 (centres undefined) | -7.2%
COc1ccccc1OCCNC(=O)CSc1ccc(C(F)(F)F)cc1[N+](=O)[O-] | 2%
O=C(Nc1nc(-c2ccc([N+](=O)[O-])cc2)cs1)c1ccc(Cl)cc1 | 0.3%
Oc1ccc(N=Nc2nccs2)c(O)c1 | 99.9% (active)
COCc1cc(C)nc2sc(C3=NC(C)(C)Cc4ccccc43)c(N)c12 | 58% (active)
COc1cc(/C=C2\C(=O)Nc3ccc(Br)cc32)ccc1O | 100% (active)
CN(C)CCn1c2c(c(SCC(=O)Nc3ccccc3C(F)(F)F)nc1=O)CCC2 | 0%
CC1=NOC(=O)/C1=C/c1ccc(-c2cc(Cl)ccc2Cl)o1 | -2%
O=C1C2C3C=CC(C3)C2C(=O)N1c1ccc(Nc2ccc3c(c2)CCC3)c([N+](=O)[O-])c1 (centres undefined) | 74% (active)
O=C(Nc1nc2ccccc2s1)c1ccc2c(c1)OCO2 | 17.1%
O=C(Nc1ccc(C(F)(F)F)cc1)N1CCc2c(nc[nH]c2=O)C1 | -3.4%
CCOc1ccccc1C(=O)NCc1ccc2c(c1)cc(C)n2C | 38.2%
COc1ccc(N=Cc2cc(Cl)cc(Cl)c2O)cc1OC | 4%
O=C(Nc1ccc(N2CCN(C3CCCC3)C2=O)nc1)c1cc(F)cc(F)c1 | -7.5%
CCNC(=O)c1csc(-c2cccc(OC)c2)n1 | -7.8%
CCOc1cc(/C=C2\C(=O)NN(c3ccccc3)C2=O)cc(Cl)c1OCC | 61% (active)
